In ChEMBL document CHEMBL3988442, “University of Dundee, Small-Polar-MMV Screening Library” (2021):
For some assays here: Measured potencies and affinities stand elsewhere.

How the values were obtained:
Set-up in all cases: scale not given: direction of the effect not stated beside the values
[1] = molecular target: Protein translocase subunit SecA (Escherichia coli (strain K12)) (UniProt P10408); assay: Assay to Identify E. coli SecA ATPase Inhibitors; assay type: functional; conditions: 30 µM
Sequence of Protein translocase subunit SecA (Escherichia coli (strain K12)) (P10408 whole entry): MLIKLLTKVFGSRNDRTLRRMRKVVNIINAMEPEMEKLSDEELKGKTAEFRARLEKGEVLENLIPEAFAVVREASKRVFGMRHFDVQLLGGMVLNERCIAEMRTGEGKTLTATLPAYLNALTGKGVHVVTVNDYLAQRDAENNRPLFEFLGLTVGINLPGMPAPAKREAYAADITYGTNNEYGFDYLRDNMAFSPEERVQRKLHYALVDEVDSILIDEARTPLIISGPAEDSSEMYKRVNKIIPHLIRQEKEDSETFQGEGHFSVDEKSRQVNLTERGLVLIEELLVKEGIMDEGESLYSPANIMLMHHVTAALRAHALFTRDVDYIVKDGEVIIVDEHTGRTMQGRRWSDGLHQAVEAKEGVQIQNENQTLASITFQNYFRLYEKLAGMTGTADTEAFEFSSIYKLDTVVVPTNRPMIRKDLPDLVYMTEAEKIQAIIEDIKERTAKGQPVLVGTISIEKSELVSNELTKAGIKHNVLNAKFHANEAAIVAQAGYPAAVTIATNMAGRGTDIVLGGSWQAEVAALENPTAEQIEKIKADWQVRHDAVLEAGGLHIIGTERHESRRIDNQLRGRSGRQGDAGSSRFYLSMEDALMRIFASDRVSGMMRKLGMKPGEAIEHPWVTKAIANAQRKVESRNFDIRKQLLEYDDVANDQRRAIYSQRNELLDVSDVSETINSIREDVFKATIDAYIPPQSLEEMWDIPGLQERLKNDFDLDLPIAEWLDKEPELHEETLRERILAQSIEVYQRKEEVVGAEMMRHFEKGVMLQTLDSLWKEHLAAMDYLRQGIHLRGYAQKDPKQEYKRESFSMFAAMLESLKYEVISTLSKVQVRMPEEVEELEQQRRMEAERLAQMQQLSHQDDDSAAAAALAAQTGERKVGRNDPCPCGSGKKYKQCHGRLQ

[2] = molecular target: T1, Ubiquitin-activating enzyme e1, putative (Leishmania donovani (strain BPK282A1)) (UniProt E9BSI1); assay: Leishmania donovani Ubiquitin Activating Enzyme (LdE1); assay type: functional; conditions: 30 µM
T1 sequence (whole entry): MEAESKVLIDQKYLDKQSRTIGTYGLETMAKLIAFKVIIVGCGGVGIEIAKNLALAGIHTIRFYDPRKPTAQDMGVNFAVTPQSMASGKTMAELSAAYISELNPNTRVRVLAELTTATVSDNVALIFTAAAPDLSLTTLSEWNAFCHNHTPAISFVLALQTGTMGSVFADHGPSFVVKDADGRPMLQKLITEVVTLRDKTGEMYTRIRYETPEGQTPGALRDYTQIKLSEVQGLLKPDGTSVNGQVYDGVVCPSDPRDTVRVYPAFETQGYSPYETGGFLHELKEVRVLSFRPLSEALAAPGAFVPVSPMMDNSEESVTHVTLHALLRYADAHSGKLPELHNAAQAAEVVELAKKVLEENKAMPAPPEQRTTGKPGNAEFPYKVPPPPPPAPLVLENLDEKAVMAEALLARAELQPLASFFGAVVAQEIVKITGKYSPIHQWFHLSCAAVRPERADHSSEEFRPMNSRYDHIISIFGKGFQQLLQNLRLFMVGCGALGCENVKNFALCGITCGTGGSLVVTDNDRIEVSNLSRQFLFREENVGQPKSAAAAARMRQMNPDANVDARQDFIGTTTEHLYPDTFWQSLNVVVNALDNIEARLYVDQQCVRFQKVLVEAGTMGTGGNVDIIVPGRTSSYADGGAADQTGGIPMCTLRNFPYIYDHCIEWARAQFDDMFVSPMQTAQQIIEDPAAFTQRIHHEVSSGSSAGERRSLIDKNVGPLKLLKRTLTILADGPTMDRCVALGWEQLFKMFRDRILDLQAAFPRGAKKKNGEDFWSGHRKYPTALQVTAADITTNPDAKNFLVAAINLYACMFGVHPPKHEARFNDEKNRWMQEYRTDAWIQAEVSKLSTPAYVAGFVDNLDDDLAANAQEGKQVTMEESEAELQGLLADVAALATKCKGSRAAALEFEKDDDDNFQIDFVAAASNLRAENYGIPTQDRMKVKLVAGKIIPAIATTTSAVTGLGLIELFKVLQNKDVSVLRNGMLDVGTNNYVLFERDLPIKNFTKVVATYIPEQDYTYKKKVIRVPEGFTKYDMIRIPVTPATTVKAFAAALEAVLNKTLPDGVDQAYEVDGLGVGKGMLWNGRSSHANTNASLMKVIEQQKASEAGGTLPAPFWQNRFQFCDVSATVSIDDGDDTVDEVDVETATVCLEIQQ

[3] = molecular target: AMP-activated protein kinase, AMPK (Homo sapiens) (UniProt P54646+O43741+P54619+Q9UGJ0+Q9Y478+Q13131+Q9UGI9); assay: AMP-dependent Kinase enzyme assay. An in vitro enzyme assay that detects ADP turnover that is directly proportional to AMPK activity. This uses naive AMPK that is activated during the assay with MK-8722; assay type: functional; conditions: 30 µM
[4] = molecular target: Sialic acid-binding Ig-like lectin 9 (Homo sapiens) (UniProt Q9Y336); assay: Hs-Siglec9 ALPHAscreen SOP 20170721; conditions: 10 µM
Sequence of Sialic acid-binding Ig-like lectin 9 (Homo sapiens) (Q9Y336 whole entry): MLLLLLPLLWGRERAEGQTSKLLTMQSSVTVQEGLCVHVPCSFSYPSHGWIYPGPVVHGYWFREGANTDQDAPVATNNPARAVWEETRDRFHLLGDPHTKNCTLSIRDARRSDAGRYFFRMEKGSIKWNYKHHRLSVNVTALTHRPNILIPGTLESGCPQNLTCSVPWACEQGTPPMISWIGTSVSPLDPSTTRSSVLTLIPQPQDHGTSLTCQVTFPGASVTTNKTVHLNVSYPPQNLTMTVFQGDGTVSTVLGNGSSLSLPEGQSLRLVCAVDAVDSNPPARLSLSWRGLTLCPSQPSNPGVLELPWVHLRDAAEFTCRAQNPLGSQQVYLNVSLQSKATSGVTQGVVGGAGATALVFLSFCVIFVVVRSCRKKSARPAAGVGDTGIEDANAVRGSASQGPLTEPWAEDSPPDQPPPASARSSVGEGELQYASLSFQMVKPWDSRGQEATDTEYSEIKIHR

Trypanosoma cruzi = assay: Trypanosoma cruzi phosphomannomutase and mannose-1-phosphate guanylyltransferase assay; assay type: functional; conditions: 10 µM
[5] = molecular target: T2, Arginase-2, mitochondrial (Homo sapiens) (UniProt P78540); assay: in vitro enzyme assay to detect the production of urea directly proportional to the activity of Arginase II; assay type: functional; conditions: 33.3 µM; further: in the data most compounds retested in dose-response had high values
T2 sequence (whole entry): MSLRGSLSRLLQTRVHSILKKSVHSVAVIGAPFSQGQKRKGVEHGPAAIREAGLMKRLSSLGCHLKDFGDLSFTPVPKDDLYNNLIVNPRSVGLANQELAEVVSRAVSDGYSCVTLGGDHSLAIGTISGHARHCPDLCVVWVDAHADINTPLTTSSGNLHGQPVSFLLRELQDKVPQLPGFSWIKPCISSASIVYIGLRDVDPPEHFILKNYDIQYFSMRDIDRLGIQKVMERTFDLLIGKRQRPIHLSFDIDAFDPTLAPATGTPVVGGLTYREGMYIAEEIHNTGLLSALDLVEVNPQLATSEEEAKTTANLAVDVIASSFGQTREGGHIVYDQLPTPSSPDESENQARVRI

[6] = molecular target: T3, Proteasome subunit beta (Trypanosoma cruzi) (UniProt O96673); assay: Trypanosoma cruzi proteasome chymotrypsin-like activity (TcProtChymo) assay.; further: in the data most compounds retested in dose-response had high values; assay type: functional; conditions: 9.37 µM
T3 sequence (whole entry): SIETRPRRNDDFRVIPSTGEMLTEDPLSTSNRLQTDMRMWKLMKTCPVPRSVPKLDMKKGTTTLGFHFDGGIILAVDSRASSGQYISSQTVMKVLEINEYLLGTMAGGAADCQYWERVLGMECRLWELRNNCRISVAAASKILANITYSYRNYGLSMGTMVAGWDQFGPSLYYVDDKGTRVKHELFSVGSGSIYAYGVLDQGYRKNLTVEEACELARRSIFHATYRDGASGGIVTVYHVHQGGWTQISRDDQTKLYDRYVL

Homo sapiens = organism: Homo sapiens; assay: To identify inhibition of the IFN signalling (Jak-Stat) pathway via expression of an eGFP reporter gene under the control of an IFN-stimulated response element (ISRE) containing MxA promoter.; assay type: functional; conditions: 30 µM
[7] = molecular target: T4, Tyrosyl-tRNA synthetase, putative (Trypanosoma cruzi (strain CL Brener)) (UniProt Q4DSP6); assay: Trypanosoma cruzi tyrosyl tRNA synthetase (TcYRS) _High Tyrosine SOP; assay type: functional; conditions: 30 µM; further: in the data most compounds retested in dose-response had high values
T4 sequence (whole entry): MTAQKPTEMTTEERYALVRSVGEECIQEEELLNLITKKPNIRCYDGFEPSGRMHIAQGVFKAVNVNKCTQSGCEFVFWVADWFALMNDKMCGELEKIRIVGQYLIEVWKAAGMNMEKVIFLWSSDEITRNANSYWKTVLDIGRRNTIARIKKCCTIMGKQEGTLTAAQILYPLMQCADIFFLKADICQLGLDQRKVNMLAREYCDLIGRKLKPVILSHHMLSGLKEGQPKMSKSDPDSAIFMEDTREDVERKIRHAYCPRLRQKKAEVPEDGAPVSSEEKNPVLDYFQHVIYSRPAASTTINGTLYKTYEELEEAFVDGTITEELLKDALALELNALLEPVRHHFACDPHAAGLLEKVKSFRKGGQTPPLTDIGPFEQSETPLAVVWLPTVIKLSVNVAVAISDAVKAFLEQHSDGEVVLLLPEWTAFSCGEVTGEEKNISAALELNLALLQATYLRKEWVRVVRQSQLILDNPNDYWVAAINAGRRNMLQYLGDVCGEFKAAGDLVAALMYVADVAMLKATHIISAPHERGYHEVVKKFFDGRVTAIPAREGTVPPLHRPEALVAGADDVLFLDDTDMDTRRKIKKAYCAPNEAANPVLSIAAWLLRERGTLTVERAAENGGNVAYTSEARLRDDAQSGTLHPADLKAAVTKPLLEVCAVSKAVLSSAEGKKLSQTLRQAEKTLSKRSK

[8] = molecular target: T4, Tyrosyl-tRNA synthetase, putative (Trypanosoma cruzi (strain CL Brener)); assay: Trypanosoma cruzi tyrosyl tRNA synthetase (TcYRS) SOP; assay type: functional; conditions: 30 µM
[9] = molecular target: Chromo domain-containing protein 1 (Saccharomyces cerevisiae (strain ATCC 204508 / S288c) (Baker's yeast)) (UniProt P32657); assay: ScCHD-1 Enzyme Inhibition Assay; assay type: functional; conditions: 30 µM; further: in the data most compounds retested in dose-response had high values
Sequence of Chromo domain-containing protein 1 (Saccharomyces cerevisiae (strain ATCC 204508 / S288c) (Baker's yeast)) (P32657 whole entry, the tested form may be a part): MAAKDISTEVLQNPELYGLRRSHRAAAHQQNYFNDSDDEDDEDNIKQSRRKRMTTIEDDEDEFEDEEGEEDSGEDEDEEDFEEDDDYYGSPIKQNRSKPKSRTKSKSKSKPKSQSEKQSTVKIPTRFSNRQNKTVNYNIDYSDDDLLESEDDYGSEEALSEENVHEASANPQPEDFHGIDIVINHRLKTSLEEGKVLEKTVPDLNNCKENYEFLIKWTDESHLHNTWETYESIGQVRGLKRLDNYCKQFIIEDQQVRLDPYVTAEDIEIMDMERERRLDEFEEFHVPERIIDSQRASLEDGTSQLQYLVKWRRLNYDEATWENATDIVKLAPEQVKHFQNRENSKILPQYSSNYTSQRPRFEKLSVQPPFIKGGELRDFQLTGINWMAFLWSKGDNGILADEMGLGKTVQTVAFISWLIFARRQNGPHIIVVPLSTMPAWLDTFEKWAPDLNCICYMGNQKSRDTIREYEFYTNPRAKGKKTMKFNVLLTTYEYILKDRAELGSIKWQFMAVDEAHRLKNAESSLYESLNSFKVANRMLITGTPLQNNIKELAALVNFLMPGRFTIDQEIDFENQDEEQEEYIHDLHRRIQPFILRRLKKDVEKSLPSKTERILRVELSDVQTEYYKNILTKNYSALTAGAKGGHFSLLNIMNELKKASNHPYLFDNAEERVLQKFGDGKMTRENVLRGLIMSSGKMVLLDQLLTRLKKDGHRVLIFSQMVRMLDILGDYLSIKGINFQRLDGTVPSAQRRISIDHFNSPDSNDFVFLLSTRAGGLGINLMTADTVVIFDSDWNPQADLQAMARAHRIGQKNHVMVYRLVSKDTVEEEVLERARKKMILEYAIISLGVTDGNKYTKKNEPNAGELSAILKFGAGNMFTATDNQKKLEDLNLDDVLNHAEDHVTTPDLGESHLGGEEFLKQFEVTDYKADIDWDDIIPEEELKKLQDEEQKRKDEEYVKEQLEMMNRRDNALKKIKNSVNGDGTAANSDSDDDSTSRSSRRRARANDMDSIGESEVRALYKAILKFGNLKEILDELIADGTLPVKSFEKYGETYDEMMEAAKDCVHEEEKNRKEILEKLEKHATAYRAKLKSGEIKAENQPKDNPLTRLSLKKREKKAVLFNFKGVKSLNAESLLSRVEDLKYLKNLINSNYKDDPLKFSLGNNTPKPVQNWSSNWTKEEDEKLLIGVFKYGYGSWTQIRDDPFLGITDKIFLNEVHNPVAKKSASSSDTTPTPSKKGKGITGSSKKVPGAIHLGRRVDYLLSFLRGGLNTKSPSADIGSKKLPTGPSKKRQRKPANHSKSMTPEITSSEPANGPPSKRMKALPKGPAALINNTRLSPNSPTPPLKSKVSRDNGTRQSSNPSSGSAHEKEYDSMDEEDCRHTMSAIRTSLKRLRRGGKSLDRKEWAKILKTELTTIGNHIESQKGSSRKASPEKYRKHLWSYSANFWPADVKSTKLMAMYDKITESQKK

| SMILES | Percent Effect [1] | Percent Effect [2] | Percent Effect [3] | Percent Effect [4] | Percent Effect (Trypanosoma cruzi) | Percent Effect [5] | Percent Effect [6] | Percent Effect (Homo sapiens) | Percent Effect [7] | Percent Effect [8] | Percent Effect [9] |
| --- | --- | --- | --- | --- | --- | --- | --- | --- | --- | --- | --- |
| COc1ccccc1CC(=O)NS(=O)(=O)c1cncc(Br)c1 | -4.15% | 2.6% | 4.69% | -5.24% | -1.87% | 2.13% | 1.35% | 21.7% | -4.85% | -4.88% | -7.14% |
| CCNC(=O)N(C)C(c1cccc(F)c1)c1ccccn1 (stereo unspecified) | -4.06% | 2.6% | 8.62% | 13% | 5.43% | -2.49% | 9.46% | 21.3% | 7.77% | 21.9% | -6.09% |
| Cn1cc(CN2CC3(CCN(C(=O)c4ccoc4)C3)C2)cn1 | -1.29% | -2.74% | 4.12% | -0.00343% | -3.77% | -1.6% | 10.2% | 15.8% | -1.04% | -1.24% | -6.08% |
| O=C(CCN1CCC(C(=O)c2cc(F)ccc2F)CC1)NC1CC1 | -5.55% | 5.26% | 2.46% | 2.22% | -0.0974% | -1.18% | 12.4% | 16.9% | 3.19% | 15.6% | -3.85% |
| CNc1nc2c(s1)C(c1c(F)cccc1Cl)CC(=O)N2 (stereo unspecified) | -1.81% | 13.2% | -308% | 1.93% | 4.58% | -4.73% | 6.81% | -0.412% | 2.13% | 2.6% | 22.5% |
| N#Cc1cccc(CN2CC[C@@H]3[C@@H]2CC(=O)N3Cc2cccnc2)c1 | -2.43% | 16% | 12.4% | 1.95% | -4.72% | -1.17% | 13.7% | -10.2% | 3.19% | 11.5% | -1.86% |
| CCOCC(O)CN1CCN(C(=O)c2ccnc(N(C)C)c2)CC1 (stereo unspecified) | -2.11% | 2.7% | -5.93% | 13.5% | 5.99% | 1.43% | 0% | -4.49% | 1.59% | 7.32% | -3.55% |
| Cc1cc(C[C@@H]2COC[C@@H]2NC(=O)Cn2c(=O)oc3ccccc32)on1 | -0.169% | 5.48% | 1.35% | -2.12% | 3.33% | 8.64% | 1.77% | -6.43% | 4.3% | 7.5% | 1.28% |
| Cc1noc(CCCC(=O)NC(C)c2cccnc2)n1 (stereo unspecified) | 0.699% | 13.2% | 0.237% | 0.605% | -5.83% | 5.75% | 8.86% | 21.4% | 8.33% | 12.2% | -6.49% |
| Cc1nc(CN2CCc3ncnc(-c4ccc(F)cc4)c3CC2)cs1 | -3.21% | 10.8% | 5.22% | -0.105% | -1.66% | 9.87% | 18.4% | -9.45% | 5.41% | 17.9% | -0.896% |
| Cc1ccc(N2CCCC(NCc3cscn3)C2)nn1 (stereo unspecified) | -1.67% | 13.5% | -43.1% | -1.8% | -1.04% | 18.4% | 11.3% | 3.87% | 12.3% | 23.5% | -5.79% |
| Cc1ccc(C(=O)N2Cc3ccccc3C2)cc1N1CCNC1=O | -6.25% | 2.67% | 0.516% | 9.14% | 7.89% | -3.12% | 16.2% | -13.9% | 7.1% | 13.6% | -6.92% |
| COc1c(CNCc2cnn(C)c2)c(C(C)C)nn1C | -4.88% | 23.7% | -11.3% | -0.847% | 3.01% | 3.45% | 7.18% | -15.7% | 6.37% | 21.9% | -13.8% |
| CC(C)c1nn(C)c(N(C)C)c1CNCc1ccccc1CN(C)C | -0.693% | 10.5% | -8.08% | 13% | 1.13% | -5.36% | 7.85% | -8.54% | 0.49% | 7.32% | -12.6% |
| Cc1cnn(CC2CCCN2Cc2ncc(-c3ccccc3)o2)c1 (stereo unspecified) | -1.68% | -5.41% | -10.1% | -3.94% | -9.53% | 4.01% | 8.11% | 10.7% | 10.3% | 18.5% | -6.8% |
| Cc1c[nH]c(CN(C)c2nc(C3CCCC3)nc3c2cnn3C)n1 | -3.47% | 1.39% | 3.98% | -7.75% | -3.01% | 2.21% | 3.68% | -3.43% | 0% | 2.56% | -2.96% |
